Design in all cases: scale not given: direction of the effect not stated beside the values
Assay [1] deals with Protein translocase subunit SecA (Escherichia coli (strain K12)) (UniProt P10408). The assay can be described thus: Assay to Identify E. coli SecA ATPase Inhibitors. Type of assay: functional. As to conditions: 30 µM.
Assay [2] addresses T1, Ubiquitin-activating enzyme e1, putative (Leishmania donovani (strain BPK282A1)) (UniProt E9BSI1).
T1 sequence (whole entry): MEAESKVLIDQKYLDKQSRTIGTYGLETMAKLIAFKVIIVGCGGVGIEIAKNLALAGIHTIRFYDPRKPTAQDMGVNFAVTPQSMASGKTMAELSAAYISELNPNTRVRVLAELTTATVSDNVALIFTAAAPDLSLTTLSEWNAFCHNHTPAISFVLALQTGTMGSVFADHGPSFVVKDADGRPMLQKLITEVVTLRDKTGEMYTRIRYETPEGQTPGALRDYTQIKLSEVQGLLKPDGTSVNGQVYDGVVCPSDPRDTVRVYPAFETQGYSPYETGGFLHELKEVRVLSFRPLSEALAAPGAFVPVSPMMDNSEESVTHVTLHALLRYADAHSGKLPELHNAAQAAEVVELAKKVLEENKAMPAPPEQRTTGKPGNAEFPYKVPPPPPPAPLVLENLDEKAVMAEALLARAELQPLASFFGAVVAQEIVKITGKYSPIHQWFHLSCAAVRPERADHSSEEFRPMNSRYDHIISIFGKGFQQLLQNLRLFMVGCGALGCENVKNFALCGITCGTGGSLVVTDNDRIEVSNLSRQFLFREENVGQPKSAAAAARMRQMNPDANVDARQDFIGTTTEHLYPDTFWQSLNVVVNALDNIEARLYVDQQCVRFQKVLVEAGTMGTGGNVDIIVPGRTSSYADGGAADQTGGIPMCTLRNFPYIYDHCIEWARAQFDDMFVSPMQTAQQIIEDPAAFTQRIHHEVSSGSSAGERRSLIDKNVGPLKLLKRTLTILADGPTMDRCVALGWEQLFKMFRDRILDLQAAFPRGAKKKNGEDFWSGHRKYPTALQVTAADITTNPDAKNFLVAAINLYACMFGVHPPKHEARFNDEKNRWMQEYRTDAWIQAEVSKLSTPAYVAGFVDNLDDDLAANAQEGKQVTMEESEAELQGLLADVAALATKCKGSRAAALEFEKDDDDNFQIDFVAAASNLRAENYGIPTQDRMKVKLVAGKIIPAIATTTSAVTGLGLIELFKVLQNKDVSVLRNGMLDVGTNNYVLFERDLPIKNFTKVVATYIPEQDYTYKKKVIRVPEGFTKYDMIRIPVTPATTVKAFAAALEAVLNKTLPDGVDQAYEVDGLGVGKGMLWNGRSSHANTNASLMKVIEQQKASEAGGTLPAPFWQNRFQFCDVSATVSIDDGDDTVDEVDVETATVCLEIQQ
The assay is described as follows: Leishmania donovani Ubiquitin Activating Enzyme (LdE1). Type of assay: functional. Conditions: 30 µM.

Assay [3] concerns the target AMP-activated protein kinase, AMPK (Homo sapiens) (UniProt P54646+O43741+P54619+Q9UGJ0+Q9Y478+Q13131+Q9UGI9). The assay is described as follows: AMP-dependent Kinase enzyme assay. An in vitro enzyme assay that detects ADP turnover that is directly proportional to AMPK activity. This uses naive AMPK that is activated during the assay with MK-8722. The format is functional. Conditions: 30 µM.

Assay [4] concerns the target Sialic acid-binding Ig-like lectin 9 (Homo sapiens) (UniProt Q9Y336). The assay can be described thus: Hs-Siglec9 ALPHAscreen SOP 20170721. As to conditions: 10 µM. In general terms: Bead proximity is the source of the signal in Alpha formats.
Assay [5] has as its system Trypanosoma cruzi. The assay is described as follows: Trypanosoma cruzi phosphomannomutase and mannose-1-phosphate guanylyltransferase assay. As to conditions: 10 µM. Type of assay: functional.
In assay [6] the target is T2, Arginase-2, mitochondrial (Homo sapiens) (UniProt P78540).
T2 sequence (whole entry): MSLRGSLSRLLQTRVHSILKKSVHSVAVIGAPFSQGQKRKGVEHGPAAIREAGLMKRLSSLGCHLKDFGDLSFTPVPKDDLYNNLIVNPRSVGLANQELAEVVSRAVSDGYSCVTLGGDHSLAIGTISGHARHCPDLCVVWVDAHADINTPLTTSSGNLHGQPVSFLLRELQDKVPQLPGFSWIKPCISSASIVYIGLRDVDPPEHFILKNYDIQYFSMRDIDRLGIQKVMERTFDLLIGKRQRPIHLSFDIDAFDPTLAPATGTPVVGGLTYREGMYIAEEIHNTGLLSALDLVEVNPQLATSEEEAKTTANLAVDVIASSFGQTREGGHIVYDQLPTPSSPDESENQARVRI
The assay can be described thus: in vitro enzyme assay to detect the production of urea directly proportional to the activity of Arginase II. Further: in the data most compounds retested in dose-response had high values. As to conditions: 33.3 µM. The format is functional.

The target in assay [7] is T3, Proteasome subunit beta (Trypanosoma cruzi) (UniProt O96673).
T3 sequence (whole entry): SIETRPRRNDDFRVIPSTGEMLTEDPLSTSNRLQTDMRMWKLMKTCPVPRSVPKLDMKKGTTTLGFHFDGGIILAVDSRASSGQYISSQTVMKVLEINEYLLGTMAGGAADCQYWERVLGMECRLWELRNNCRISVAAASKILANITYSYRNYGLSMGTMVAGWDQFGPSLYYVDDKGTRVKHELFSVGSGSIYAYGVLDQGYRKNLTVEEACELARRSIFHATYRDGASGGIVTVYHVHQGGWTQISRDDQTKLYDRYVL
The assay is described as follows: Trypanosoma cruzi proteasome chymotrypsin-like activity (TcProtChymo) assay. Further: in the data most compounds retested in dose-response had high values. Type of assay: functional. Conditions: 9.37 µM.

The species named for assay [8] is Homo sapiens. The assay is described as follows: To identify inhibition of the IFN signalling (Jak-Stat) pathway via expression of an eGFP reporter gene under the control of an IFN-stimulated response element (ISRE) containing MxA promoter. The format is functional. As to conditions: 30 µM.
Assay [9] deals with T4, Tyrosyl-tRNA synthetase, putative (Trypanosoma cruzi (strain CL Brener)) (UniProt Q4DSP6).
T4 sequence (whole entry): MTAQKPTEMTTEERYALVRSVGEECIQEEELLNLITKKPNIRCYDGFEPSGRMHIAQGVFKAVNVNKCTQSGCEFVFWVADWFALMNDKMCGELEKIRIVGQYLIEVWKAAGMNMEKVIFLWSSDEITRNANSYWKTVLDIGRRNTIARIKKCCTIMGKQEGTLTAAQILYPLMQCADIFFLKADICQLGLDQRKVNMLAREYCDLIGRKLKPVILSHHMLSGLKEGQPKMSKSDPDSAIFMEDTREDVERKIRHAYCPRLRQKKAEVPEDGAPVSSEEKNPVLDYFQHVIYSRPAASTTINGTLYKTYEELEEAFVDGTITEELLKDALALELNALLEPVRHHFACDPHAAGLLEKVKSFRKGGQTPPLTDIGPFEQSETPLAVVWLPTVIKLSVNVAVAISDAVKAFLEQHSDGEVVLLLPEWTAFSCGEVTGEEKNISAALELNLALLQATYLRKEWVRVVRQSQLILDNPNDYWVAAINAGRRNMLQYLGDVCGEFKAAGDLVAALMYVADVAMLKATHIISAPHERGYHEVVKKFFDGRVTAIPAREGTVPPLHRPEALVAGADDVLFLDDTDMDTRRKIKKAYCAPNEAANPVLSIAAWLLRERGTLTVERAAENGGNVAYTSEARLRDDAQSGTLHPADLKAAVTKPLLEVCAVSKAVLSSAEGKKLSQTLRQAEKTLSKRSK
The assay can be described thus: Trypanosoma cruzi tyrosyl tRNA synthetase (TcYRS) _High Tyrosine SOP. Further: in the data most compounds retested in dose-response had high values. The format is functional. Conditions: 30 µM.

Assay [10] deals with T4, Tyrosyl-tRNA synthetase, putative (Trypanosoma cruzi (strain CL Brener)). The assay is described as follows: Trypanosoma cruzi tyrosyl tRNA synthetase (TcYRS) SOP. As to conditions: 30 µM. Type of assay: functional.
Assay [11] deals with Chromo domain-containing protein 1 (Saccharomyces cerevisiae (strain ATCC 204508 / S288c) (Baker's yeast)) (UniProt P32657). The assay is described as follows: ScCHD-1 Enzyme Inhibition Assay. Further: in the data most compounds retested in dose-response had high values. As to conditions: 30 µM. The format is functional.
Chain of Chromo domain-containing protein 1 (Saccharomyces cerevisiae (strain ATCC 204508 / S288c) (Baker's yeast)) (P32657 whole entry, the tested form may be a part): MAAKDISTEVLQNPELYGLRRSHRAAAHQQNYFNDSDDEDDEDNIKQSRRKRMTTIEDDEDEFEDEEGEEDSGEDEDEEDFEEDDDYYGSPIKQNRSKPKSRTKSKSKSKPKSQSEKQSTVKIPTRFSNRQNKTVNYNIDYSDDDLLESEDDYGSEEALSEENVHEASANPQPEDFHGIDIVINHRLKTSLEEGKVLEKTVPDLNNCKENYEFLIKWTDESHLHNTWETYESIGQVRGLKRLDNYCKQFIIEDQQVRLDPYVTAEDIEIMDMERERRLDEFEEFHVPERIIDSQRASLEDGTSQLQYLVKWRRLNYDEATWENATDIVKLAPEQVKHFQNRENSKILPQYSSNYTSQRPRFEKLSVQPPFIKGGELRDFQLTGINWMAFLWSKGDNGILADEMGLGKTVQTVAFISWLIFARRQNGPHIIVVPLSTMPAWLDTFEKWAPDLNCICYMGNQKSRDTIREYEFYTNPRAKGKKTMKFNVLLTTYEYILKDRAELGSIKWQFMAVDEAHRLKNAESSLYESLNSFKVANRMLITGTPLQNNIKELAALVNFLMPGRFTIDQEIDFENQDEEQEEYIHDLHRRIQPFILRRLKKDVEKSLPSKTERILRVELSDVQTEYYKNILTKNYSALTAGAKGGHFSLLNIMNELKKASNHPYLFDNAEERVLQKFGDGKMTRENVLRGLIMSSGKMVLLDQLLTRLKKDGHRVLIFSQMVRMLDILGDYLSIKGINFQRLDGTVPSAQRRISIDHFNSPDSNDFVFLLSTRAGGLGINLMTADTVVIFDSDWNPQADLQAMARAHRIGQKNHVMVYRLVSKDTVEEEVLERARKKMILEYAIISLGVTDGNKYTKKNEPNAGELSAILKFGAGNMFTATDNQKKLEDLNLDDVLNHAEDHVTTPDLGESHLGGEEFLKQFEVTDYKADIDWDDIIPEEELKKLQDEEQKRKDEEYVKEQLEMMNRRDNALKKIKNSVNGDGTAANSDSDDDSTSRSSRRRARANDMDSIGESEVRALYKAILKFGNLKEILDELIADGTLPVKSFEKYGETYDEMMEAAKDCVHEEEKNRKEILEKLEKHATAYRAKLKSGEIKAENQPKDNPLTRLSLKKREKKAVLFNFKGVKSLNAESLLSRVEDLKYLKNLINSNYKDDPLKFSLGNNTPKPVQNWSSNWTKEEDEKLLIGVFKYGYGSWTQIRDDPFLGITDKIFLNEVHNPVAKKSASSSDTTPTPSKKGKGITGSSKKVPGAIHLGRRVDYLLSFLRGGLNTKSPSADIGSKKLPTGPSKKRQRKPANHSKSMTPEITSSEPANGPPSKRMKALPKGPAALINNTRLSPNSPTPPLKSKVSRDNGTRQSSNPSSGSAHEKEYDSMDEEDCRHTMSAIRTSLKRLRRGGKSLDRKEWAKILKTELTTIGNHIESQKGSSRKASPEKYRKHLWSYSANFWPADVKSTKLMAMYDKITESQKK

SMILES strings stand for the structures. For some of these results: Entries with a potency or affinity are not part of this list.

Chain of Protein translocase subunit SecA (Escherichia coli (strain K12)) (P10408 whole entry): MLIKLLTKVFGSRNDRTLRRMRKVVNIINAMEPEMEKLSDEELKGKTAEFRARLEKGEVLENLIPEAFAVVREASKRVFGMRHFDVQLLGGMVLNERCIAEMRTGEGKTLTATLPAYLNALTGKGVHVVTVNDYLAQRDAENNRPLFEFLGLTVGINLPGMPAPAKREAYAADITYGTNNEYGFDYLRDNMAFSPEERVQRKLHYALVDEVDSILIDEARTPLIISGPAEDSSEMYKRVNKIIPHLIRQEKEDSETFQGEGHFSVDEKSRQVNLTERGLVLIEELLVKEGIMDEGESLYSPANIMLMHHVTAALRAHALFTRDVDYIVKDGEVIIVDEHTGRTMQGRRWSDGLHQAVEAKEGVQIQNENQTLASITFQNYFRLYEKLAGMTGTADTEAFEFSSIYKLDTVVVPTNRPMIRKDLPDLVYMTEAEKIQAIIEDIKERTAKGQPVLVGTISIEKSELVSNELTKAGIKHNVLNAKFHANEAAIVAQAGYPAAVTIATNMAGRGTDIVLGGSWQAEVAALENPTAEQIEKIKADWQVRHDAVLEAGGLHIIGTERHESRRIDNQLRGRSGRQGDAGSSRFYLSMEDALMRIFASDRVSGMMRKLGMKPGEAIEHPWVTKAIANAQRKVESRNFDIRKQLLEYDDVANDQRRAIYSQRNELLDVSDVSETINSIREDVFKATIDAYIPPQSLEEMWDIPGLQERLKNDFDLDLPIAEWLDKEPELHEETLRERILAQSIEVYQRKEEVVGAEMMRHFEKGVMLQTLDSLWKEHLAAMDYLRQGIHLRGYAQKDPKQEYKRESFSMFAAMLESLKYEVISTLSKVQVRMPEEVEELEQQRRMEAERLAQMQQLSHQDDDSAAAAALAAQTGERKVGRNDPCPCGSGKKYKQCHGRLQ
Chain of Sialic acid-binding Ig-like lectin 9 (Homo sapiens) (Q9Y336 whole entry): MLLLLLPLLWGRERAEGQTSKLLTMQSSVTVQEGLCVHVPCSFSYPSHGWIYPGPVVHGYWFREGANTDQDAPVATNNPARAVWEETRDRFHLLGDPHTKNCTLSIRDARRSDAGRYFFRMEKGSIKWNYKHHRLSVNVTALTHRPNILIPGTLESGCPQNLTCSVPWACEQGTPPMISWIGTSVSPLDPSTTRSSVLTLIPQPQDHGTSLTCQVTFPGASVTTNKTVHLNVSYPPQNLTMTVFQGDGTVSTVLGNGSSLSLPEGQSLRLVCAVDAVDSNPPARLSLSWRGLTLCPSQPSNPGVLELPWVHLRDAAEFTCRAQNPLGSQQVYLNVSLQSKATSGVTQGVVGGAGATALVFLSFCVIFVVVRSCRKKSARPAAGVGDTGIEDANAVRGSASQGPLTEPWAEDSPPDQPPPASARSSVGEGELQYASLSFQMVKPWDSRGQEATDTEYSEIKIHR

As for `O=C1CC(c2ccc(C(=O)O)cc2)c2ncn(-c3ccccc3)c2N1` (stereo unspecified), the Percent Effect is -4.54% in assay [1]; 9.33% in assay [2]; -172% in assay [3]; -2.38% in [4]; 0.786% in assay [5]; -8.63% in [6]. Besides, the Percent Effect in assay [7] was 19.2%; in assay [8] it was 2.29%; in assay [9], 9.52%; in assay [10], 7.69%; in assay [11], -7.97%.
As to `CN1CCCC[C@@H]2[C@H]1[C@@H](c1ccccc1)CCN2C(=O)c1ccccc1`, the Percent Effect in assay [1] is -2.17%; in assay [2], -12.2%; in [3], 2.42%; in assay [4], 3.03%; in [5] it was 4.54%; in assay [6], 0.696%. Besides, the Percent Effect in assay [7] was 15.6%; in assay [8], -13.3%; in assay [9], 7.53%; in assay [10] it was 14.3%; in assay [11], -12.5%.
As for `Cc1cnn(CC2CCCN2c2nn3cc(C)nc3s2)c1` (stereo unspecified), the Percent Effect was -7.38% in assay [1]; 11.4% in [2]; -3.44% in assay [3]; 2.81% in assay [4]; -0.103% in assay [5]; -1.07% in [6]. Besides, the Percent Effect in assay [7] was 7.03%; in assay [8], 8.17%; in assay [9], -2.08%; in assay [10], 15.2%; in [11] it was -26%.
Consider `O=C(O)c1nnn(-c2ccc(F)c(F)c2)c1-c1ccncc1`, for which the Percent Effect in assay [1] was -2.11%; in assay [2], 13.2%; in assay [3], 4.49%; in [4] it was -2.68%; in assay [5], -3.6%; in assay [6] it was 4.73%. For the same molecule, the Percent Effect in [7] is 20.6%; in assay [8], -18.7%; in assay [9], 2.13%; in assay [10], 2.6%; in assay [11], -1.59%.
For `COc1ccc(C(=O)N2CCCC(C)C2)cc1F` (stereo unspecified), the Percent Effect was -4.09% in assay [1]; 24.3% in assay [2]; -19.3% in [3]; -3.4% in [4]; 2.17% in assay [5]; -15.6% in assay [6]. Besides, the Percent Effect in [7] is 16.2%; in assay [8], 18.6%; in assay [9], 4.43%; in assay [10], 18.5%; in assay [11] it was -9.54%.
For `CCc1nc(NS(=O)(=O)c2cc(C)ccc2F)no1`, the Percent Effect is -0.155% in assay [1]; 0% in assay [2]; -9.72% in assay [3]; 8.2% in assay [4]; 6.13% in assay [5]; 15.1% in assay [6]. In addition, the Percent Effect in assay [7] was 3.84%; in assay [8] it was 1.84%; in [9] it was 2.73%; in assay [10] it was 6.17%; in assay [11], -2.85%.
`Cc1cc(C)n(CCCNC(=O)C(C)NC(=O)c2ccccc2Cl)n1` (stereo unspecified): the Percent Effect in [1] was -2.06%; in assay [2], 5.26%; in assay [3], 4.16%; in assay [4], -4.01%; in [5], -2.63%; in assay [6], 0%. Besides, the Percent Effect is 6.81% in assay [7]; -13.1% in assay [8]; 5.32% in assay [9]; 10.4% in assay [10]; -5.43% in assay [11].
For the molecule `COc1ccc(NC(=O)CNc2cccc3c2CCCC3)c(OC)c1`, the Percent Effect is -6.64% in assay [1]; -2.7% in assay [2]; -0.0771% in [3]; 0.268% in assay [4]; -5.57% in assay [5]; -3.23% in assay [6]. The Percent Effect was 6.95% in [7]; -3.03% in [8]; -6.45% in [9]; -11.1% in assay [10]; -3.27% in assay [11].
`Cc1ccc2c(ccn2CC(=O)NC[C@@H]2CCCN3CCCC[C@H]23)c1`: the Percent Effect in assay [1] is -5.2%; in [2], 28%; in [3], -5.58%; in [4], 4.06%; in [5] it was 5.5%; in assay [6], -6.16%. The Percent Effect was 16.3% in assay [7]; -4.16% in assay [8]; 4.23% in assay [9]; 12.8% in assay [10]; -11.5% in assay [11].
In the case of `COc1ccc(CN2CCCC2Cn2nc(C)nc2C)cc1F` (stereo unspecified), the Percent Effect in assay [1] is -3.83%; in assay [2], 6.33%; in assay [3] it was 4.88%; in assay [4], 0.831%; in assay [5], -0.718%; in assay [6], 2.8%. Further, the Percent Effect in [7] is 8.58%; in assay [8], 3.7%; in assay [9] it was 5.21%; in assay [10] it was 7.59%; in assay [11] it was -16.6%.
Consider `CC(=O)N1CCCCC1c1nc2c(c(N3CCCCC3)n1)CN(C)CC2` (stereo unspecified), for which the Percent Effect is 0.622% in [1]; -9.46% in [2]; 2.5% in [3]; 0.77% in [4]; 1.38% in assay [5]; -3.48% in assay [6]. For the same molecule, the Percent Effect is 23.4% in assay [7]; 11.2% in assay [8]; 15.1% in assay [9]; 14.3% in [10]; -9.65% in assay [11].

Source of the values: ChEMBL document CHEMBL3988442, “University of Dundee, Small-Polar-MMV Screening Library” (2021).
